Reference: PubChem BioAssay AID1159580 (chemical genetic matrix, 2015)
Screen size: about 5,500 compounds; about 2,000 (36%) were called active. Another 18% or so got no clear call; they are omitted. No stated cut-off is given here; in the data, active means normalized growth mostly below about 0.91 (no sharp cut-off); inconclusive means no clear call, values can overlap the other calls; inactive means mostly above about 0.92. This is one part of the list.

Test: chemical genetic growth profiling, strain panel (AID 1159580);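 further: tested at 20 µM; growth read once vehicle control cultures reached saturation at 30 °C; 1 = growth at the plate median or of vehicle wells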
Details: growth OD
[1] = S. cerevisiae deletion strains, locus YMR307W, strain GAS1, stronger effect = lower value
[2] = S. cerevisiae deletion strains, locus YNL128W, strain TEP1, stronger effect = lower value
[3] = S. cerevisiae deletion strains, locus YPL055C, strain LGE1, stronger effect = lower value

Measured: normalized growth

NC[C@@H]1O[C@H](C23CC4CC(CC(C4)C2)C3)Cc2c1ccc(O)c2O
inactive: S. cerevisiae deletion strains, locus YAL040C, strain CLN3, stronger effect = lower value 0.954 | S. cerevisiae deletion strains, locus YER002W, strain NOP16, stronger effect = lower value 0.998 | S. cerevisiae deletion strains, locus YMR263W, strain SAP30, stronger effect = lower value 1 | [2] 0.995 | S. cerevisiae deletion strains, locus YNL175C, strain NOP13, stronger effect = lower value 1.03 | S. cerevisiae deletion strains, locus YNL197C, strain WHI3, stronger effect = lower value 1.03 | S. cerevisiae deletion strains, locus YNL224C, strain SQS1, stronger effect = lower value 1.09 | S. cerevisiae deletion strains, locus YOR083W, strain WHI5 (second series), stronger effect = lower value 1.01
active: [1] 0.414 | [3] 0.599

CC12CCC3c4ccc(OCc5ccccc5)cc4CCC3C1C[C@@H](O)[C@@H]2O (stereo partly specified)
active: S. cerevisiae deletion strains, locus YBR229C, strain ROT2, stronger effect = lower value 0.0599 | S. cerevisiae deletion strains, locus YCL029C, strain bik1, stronger effect = lower value 0.0651 | S. cerevisiae deletion strains, locus YDL035C, strain GPR1, stronger effect = lower value 0.1 | S. cerevisiae deletion strains, locus YDL074C, strain BRE1, stronger effect = lower value 0.0834 | S. cerevisiae deletion strains, locus YDL101C, strain DUN1, stronger effect = lower value 0.0689 | S. cerevisiae deletion strains, locus YDL134C, strain PPH21, stronger effect = lower value 0.055 | S. cerevisiae deletion strains, locus YDL185W, strain tfp1, stronger effect = lower value 0.058 | S. cerevisiae deletion strains, locus YDL192W, strain arf1, stronger effect = lower value 0.0627 | S. cerevisiae deletion strains, locus YDR101C, strain arx1, stronger effect = lower value 0.127 | S. cerevisiae deletion strains, locus YDR150W, strain NUM1, stronger effect = lower value 0.355 | S. cerevisiae deletion strains, locus YDR162C, strain NBP2, stronger effect = lower value 0.0538 | S. cerevisiae deletion strains, locus YDR318W, strain mcm21, stronger effect = lower value 0.076 | S. cerevisiae deletion strains, locus YDR388W, stronger effect = lower value 0.066 | S. cerevisiae deletion strains, locus YDR502C, strain sam2, stronger effect = lower value 0.0938 | S. cerevisiae deletion strains, locus YEL061C, strain CIN8, stronger effect = lower value 0.0518 | S. cerevisiae deletion strains, locus YER110C, stronger effect = lower value 0.0937 | S. cerevisiae deletion strains, locus YER155C, strain BEM2, stronger effect = lower value 0.0637 | S. cerevisiae deletion strains, locus YER167W, strain BCK2, stronger effect = lower value 0.0557 | S. cerevisiae deletion strains, locus YGL078C, strain dbp3, stronger effect = lower value 0.106 | S. cerevisiae deletion strains, locus YGL086W, strain mad1, stronger effect = lower value 0.0655 | S. cerevisiae deletion strains, locus YGL248W, strain PDE1, stronger effect = lower value 0.0599 | S. cerevisiae deletion strains, locus YGR135W, strain pre9, stronger effect = lower value 0.265 | S. cerevisiae deletion strains, locus YGR252W, strain gcn5, stronger effect = lower value 0.133 | S. cerevisiae deletion strains, locus YHR030C, strain SLT2, stronger effect = lower value 0.0559 | S. cerevisiae deletion strains, locus YHR079C, strain IRE1 (second series), stronger effect = lower value 0.0829 | S. cerevisiae deletion strains, locus YHR094C, strain hxt1, stronger effect = lower value 0.0776 | S. cerevisiae deletion strains, locus YHR129C, strain ARP1, stronger effect = lower value 0.0606 | S. cerevisiae deletion strains, locus YHR200W, strain rpn10, stronger effect = lower value 0.0742 | S. cerevisiae deletion strains, locus YIL066C, strain RNR3, stronger effect = lower value 0.0563 | S. cerevisiae deletion strains, locus YIL073C, strain SPO22, stronger effect = lower value 0.112 | S. cerevisiae deletion strains, locus YIL125W, strain kgd1, stronger effect = lower value 0.0668 | S. cerevisiae deletion strains, locus YIR030C, strain dcg1, stronger effect = lower value 0.104 | S. cerevisiae deletion strains, locus YJL095W, strain BCK1, stronger effect = lower value 0.062 | S. cerevisiae deletion strains, locus YJL134W, strain LCB3, stronger effect = lower value 0.0681 | S. cerevisiae deletion strains, locus YJL168C, strain set2, stronger effect = lower value 0.0842 | S. cerevisiae deletion strains, locus YJL187C, strain SWE1 (second series), stronger effect = lower value 0.0613 | S. cerevisiae deletion strains, locus YJR043C, strain POL32, stronger effect = lower value 0.0826 | S. cerevisiae deletion strains, locus YJR075W, strain HOC1, stronger effect = lower value 0.0841 | S. cerevisiae deletion strains, locus YKL009W, strain mrt4, stronger effect = lower value 0.0811 | S. cerevisiae deletion strains, locus YKL068W, stronger effect = lower value 0.187 | S. cerevisiae deletion strains, locus YKL085W, strain MDH1 (second series), stronger effect = lower value 0.068 | S. cerevisiae deletion strains, locus YKL085W, strain MDH1, stronger effect = lower value 0.068 | S. cerevisiae deletion strains, locus YKL190W, strain CNB1, stronger effect = lower value 0.0552 | S. cerevisiae deletion strains, locus YKR001C, strain vps1, stronger effect = lower value 0.062 | S. cerevisiae deletion strains, locus YLR039C, strain RIC1, stronger effect = lower value 0.0869 | S. cerevisiae deletion strains, locus YLR058C, strain SHM2, stronger effect = lower value 0.0598 | S. cerevisiae deletion strains, locus YLR102C, strain apc9, stronger effect = lower value 0.0693 | S. cerevisiae deletion strains, locus YLR262C, strain YPT6, stronger effect = lower value 0.103 | S. cerevisiae deletion strains, locus YLR268W, strain sec22, stronger effect = lower value 0.0915 | S. cerevisiae deletion strains, locus YLR330W, strain CHS5, stronger effect = lower value 0.0559 | S. cerevisiae deletion strains, locus YLR342W, strain FKS1 (second series), stronger effect = lower value 0.0702 | S. cerevisiae deletion strains, locus YLR371W, strain rom2, stronger effect = lower value 0.0664 | S. cerevisiae deletion strains, locus YLR418C, strain cdc73, stronger effect = lower value 0.101 | S. cerevisiae deletion strains, locus YML016C, strain PPZ1, stronger effect = lower value 0.0511 | S. cerevisiae deletion strains, locus YML032C, strain rad52, stronger effect = lower value 0.0688 | S. cerevisiae deletion strains, locus YML124C, strain tub3, stronger effect = lower value 0.117 | S. cerevisiae deletion strains, locus YMR078C, strain ctf18, stronger effect = lower value 0.0734 | S. cerevisiae deletion strains, locus YMR223W, strain ubp8, stronger effect = lower value 0.0801 | [1] 0.114 | S. cerevisiae deletion strains, locus YNL067W, strain RPL9B, stronger effect = lower value 0.093 | [2] 0.0726 | S. cerevisiae deletion strains, locus YNL153C, strain GIM3, stronger effect = lower value 0.0573 | S. cerevisiae deletion strains, locus YNL233W, strain BNI4, stronger effect = lower value 0.0603 | S. cerevisiae deletion strains, locus YNL250W, strain rad50, stronger effect = lower value 0.0963 | S. cerevisiae deletion strains, locus YNL271C, strain bni1, stronger effect = lower value 0.129 | S. cerevisiae deletion strains, locus YNL298W, strain CLA4, stronger effect = lower value 0.0669 | S. cerevisiae deletion strains, locus YNL307C, strain MCK1, stronger effect = lower value 0.0674 | S. cerevisiae deletion strains, locus YNR052C, strain pop2, stronger effect = lower value 0.0752 | S. cerevisiae deletion strains, locus YOL006C, strain TOP1, stronger effect = lower value 0.114 | S. cerevisiae deletion strains, locus YOL012C, strain htz1 0.149 | S. cerevisiae deletion strains, locus YOL147C, strain pex11, stronger effect = lower value 0.0612 | S. cerevisiae deletion strains, locus YOR061W, strain CKA2, stronger effect = lower value 0.0522 | S. cerevisiae deletion strains, locus YOR069W, strain VPS5, stronger effect = lower value 0.0556 | S. cerevisiae deletion strains, locus YOR136W, strain idh2, stronger effect = lower value 0.077 | S. cerevisiae deletion strains, locus YOR144C, strain elg1, stronger effect = lower value 0.0719 | S. cerevisiae deletion strains, locus YOR184W, strain ser1, stronger effect = lower value 0.0768 | S. cerevisiae deletion strains, locus YOR316C, strain cot1, stronger effect = lower value 0.0738 | [3] 0.0696 | S. cerevisiae deletion strains, locus YPL241C, strain CIN2, stronger effect = lower value 0.0593 | S. cerevisiae deletion strains, locus YPR119W, strain clb2, stronger effect = lower value 0.0659 | S. cerevisiae deletion strains, locus YPR141C, strain kar3, stronger effect = lower value 0.106 | S. cerevisiae deletion strains, locus YPR163C, strain tif3, stronger effect = lower value 0.0746 | S. cerevisiae deletion strains, locus YPR167C, strain met16, stronger effect = lower value 0.0654 | S. cerevisiae deletion strains, strain wtn01, stronger effect = lower value 0.107 | S. cerevisiae strains, strain wild type, stronger effect = lower value 0.0526
inactive: S. cerevisiae deletion strains, locus YBR021W, strain FUR4, stronger effect = lower value 0.995
